Calls of active or inactive are those of the source.
Assays:
[1] = system: Plasmodium falciparum Sir2 (PF13_0152, Sir2A); test: Plasmodium falciparum Sir2A binding compounds – biochemical, small-molecule microarray, 635 nm fluorescence, primary screen (AID 1098); details: fluorescence 635 nm, higher = more signal;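 note: score merges spot fluorescence intensity with its signal-to-noise ratio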
[2] = probe aDKK1 binding to arrayed compounds – biochemical, biotinylated probe, 635/667 nm fluorescence, primary screen (AID 1099); details: small-molecule microarray, higher = more signal;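 note: score merges 667nm spot fluorescence with signal to noise across triplicate slides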
[3] = probe aCHRDL2 binding to arrayed compounds – biochemical, biotinylated probe, 635/667 nm fluorescence, primary screen (AID 1100); details: small-molecule microarray, higher = more signal
[4] = change in splice reporter luminescence, either direction, cell-based, HEK293, spliceosome inhibition project, primary screen (AID 1101); details: HEK293 splicing luciferase reporter, 24 h, higher = more signal, called active from +8 up or from −8 down;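 note: HEK293 cells carrying a splicing-competent luciferase reporter gene; test concentration not given here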
[5] = target: Fibroblast growth factor 10 (Homo sapiens) (UniProt O15520); test: compounds binding fibroblast growth factor 10 – biochemical, small-molecule microarray, 635 nm fluorescence, primary screen (AID 1102); details: FGF10 binding, fluorescence 635 nm, higher = more signal
[6] = system: glycogen synthase kinase-3 (GSK3A per assay name; protocol says GSK3B); test: compounds binding glycogen synthase kinase-3 – biochemical, small-molecule microarray, 635 nm fluorescence, GSK3A, primary screen (AID 1103); details: fluorescence 635 nm, higher = more signal; note: the record names both GSK3A and GSK3B
[7] = target: Epidermal growth factor receptor (Homo sapiens) (UniProt P00533); test: compounds binding epidermal growth factor receptor – biochemical, small-molecule microarray, 635 nm fluorescence, primary screen (AID 1104); details: EGFR binding, higher = more signal;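 note: score merges 667 nm emission intensity with spot signal to noise over triplicate slides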
[8] = target: Follistatin-related protein 3 (Homo sapiens) (UniProt O95633); test: compounds binding follistatin-related protein 3 – biochemical, small-molecule microarray, 635 nm fluorescence, primary screen (AID 1105); details: FSTL3 binding, higher = more signal;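 note: score merges emission near 667 nm and signal to noise per printed spot across three slides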
[9] = target: Dickkopf-related protein 1 (Homo sapiens) (UniProt O94907); test: small molecules binding DKK1 protein – biochemical, small-molecule microarray, 635 nm fluorescence scan, primary screen (AID 1106); details: higher = more signal;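 note: score merges emission near 667 nm with signal to noise over three replicate slides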
[10] = system: Inhibin beta A chain (activin A); test: small molecules binding activin A – biochemical, small-molecule microarray, 635 nm fluorescence scan, primary screen (AID 1107); details: INHBA, higher = more signal;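 note: mouse activin A protein probed at 4.33 µg/mL on printed slides; score merges bound-protein fluorescence near 667 nm with spot signal-to-noise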
[11] = system: Human papillomavirus type 1a protein E7 (residues 44-93); test: small molecules binding HPV E7 44-93 – biochemical, small-molecule microarray, residues 44-93, 635 nm fluorescence, primary screen (AID 1108); details: fluorescence 635 nm, higher = more signal;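 note: E7 fragment applied at 1 µg/mL in TBST for 1 h at 4 C; score combines spot fluorescence with its signal to noise ratio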
[12] = hepatitis C replication reporter changes, two-sided – Huh7 cells, luciferase reporter, HCV replication inhibitor project, primary screen (AID 1109); details: Huh7 HCV replicon luciferase reporter, 48 h; higher = more signal;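 note: huh7 hepatoma cells harbouring a luciferase neomycin HCV replicon reporter; luciferase luminescence as measure of HCV replicon replication; test concentration not given here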
[13] = target: Left-right determination factor 2 (Homo sapiens) (UniProt O00292); test: small molecules binding LEFTY2 protein – biochemical, small-molecule microarray, 635 nm fluorescence scan, primary screen (AID 1110); details: higher = more signal
[14] = target: Calmodulin-1 (Homo sapiens) (UniProt P0DP23); test: small molecules binding calmodulin-1 with EGTA – biochemical, small-molecule microarray, Cy5-labelled CALM1, profiling panel (AID 1111); details: Cy5-CALM1 binding fluorescence, higher = more signal;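 note: labelled calmodulin applied in Tris saline Tween buffer holding calcium plus EGTA and DTT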
[15] = target: Calmodulin-1 (Homo sapiens) (UniProt P0DP23); test: small molecules binding Ca-loaded calmodulin-1 – biochemical, small-molecule microarray, Cy5-labelled CALM1, plus calcium, artefact control for SMM control-protein annotation, profiling panel (AID 1112); details: Cy5-CALM1 binding fluorescence, higher = more signal;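 note: score merges spot fluorescence with signal to noise from triplicate slides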
[16] = probe aWnt5a binding to arrayed compounds – biochemical, biotinylated probe, 635/667 nm fluorescence, primary screen (AID 1113); details: small-molecule microarray, higher = more signal;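 note: score merges 667 nm fluorescence intensity with signal-to-noise per printed feature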
[17] = probe aShh binding to arrayed compounds – biochemical, biotinylated probe, 635/667 nm fluorescence, primary screen (AID 1114); details: small-molecule microarray, higher = more signal;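 note: probe is biotin-labelled aShh protein from a stem cell growth factor screen; measures binding of labelled protein to compounds printed on the slide; score merges feature fluorescence at 667 nm with signal-to-noise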
[18] = probe aNog binding to arrayed compounds – biochemical, biotinylated probe, 635/667 nm fluorescence, primary screen (AID 1115); details: small-molecule microarray, higher = more signal;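 note: probe is biotinylated aNog protein used at 0.15 µg/mL for 1 h at 4 C; z-score combines 667 nm fluorescence of each spot with its signal to noise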
[19] = target: Torsin-1A-interacting protein 1 (Homo sapiens) (UniProt Q5JTV8); test: compound microarray binding of lysate hLAP1 – cell lysate, small-molecule microarray, COS7 lysate, 635/667 nm fluorescence, primary screen (AID 1116); details: 635 nm fluorescence, higher = more signal
[20] = target: Alpha-bungarotoxin (Bungarus multicinctus) (UniProt P60615); test: compounds binding labelled alpha-BTX control protein – biochemical, small-molecule microarray, Alexa647 label, 635/667 nm fluorescence, artefact control for SMM control protein annotation, profiling panel (AID 1117); details: alpha-BTX-A647 binding fluorescence, higher = more signal
Chain of Alpha-bungarotoxin (Bungarus multicinctus) (P60615 whole entry, looked up): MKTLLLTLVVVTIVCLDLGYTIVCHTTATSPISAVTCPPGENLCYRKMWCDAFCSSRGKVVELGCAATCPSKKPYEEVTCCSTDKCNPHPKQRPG

Chain of Torsin-1A-interacting protein 1 (Homo sapiens) (Q5JTV8 whole entry, looked up): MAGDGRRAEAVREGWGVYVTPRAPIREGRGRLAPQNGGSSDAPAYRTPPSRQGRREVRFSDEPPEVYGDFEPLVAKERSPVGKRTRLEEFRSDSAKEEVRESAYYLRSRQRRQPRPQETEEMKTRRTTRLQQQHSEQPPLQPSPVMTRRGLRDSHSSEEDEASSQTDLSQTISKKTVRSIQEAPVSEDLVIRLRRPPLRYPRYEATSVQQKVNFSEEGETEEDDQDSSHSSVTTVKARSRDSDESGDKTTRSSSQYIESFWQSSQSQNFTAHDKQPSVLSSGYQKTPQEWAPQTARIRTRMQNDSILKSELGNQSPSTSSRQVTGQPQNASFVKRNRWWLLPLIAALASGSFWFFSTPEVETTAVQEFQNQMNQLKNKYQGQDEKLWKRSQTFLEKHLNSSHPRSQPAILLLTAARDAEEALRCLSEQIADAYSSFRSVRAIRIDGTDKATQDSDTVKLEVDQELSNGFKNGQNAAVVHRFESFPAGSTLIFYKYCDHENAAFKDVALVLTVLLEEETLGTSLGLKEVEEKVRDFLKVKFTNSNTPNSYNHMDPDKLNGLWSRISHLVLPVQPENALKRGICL
Chain of Dickkopf-related protein 1 (Homo sapiens) (O94907 whole entry, looked up): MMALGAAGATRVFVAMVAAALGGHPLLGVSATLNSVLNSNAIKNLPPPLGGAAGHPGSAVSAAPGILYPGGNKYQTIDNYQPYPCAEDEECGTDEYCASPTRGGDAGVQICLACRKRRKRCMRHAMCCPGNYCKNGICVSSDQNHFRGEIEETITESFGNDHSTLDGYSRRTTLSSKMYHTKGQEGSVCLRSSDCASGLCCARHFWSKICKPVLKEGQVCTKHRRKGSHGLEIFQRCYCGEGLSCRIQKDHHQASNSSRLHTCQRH
Chain of Fibroblast growth factor 10 (Homo sapiens) (O15520 whole entry, looked up): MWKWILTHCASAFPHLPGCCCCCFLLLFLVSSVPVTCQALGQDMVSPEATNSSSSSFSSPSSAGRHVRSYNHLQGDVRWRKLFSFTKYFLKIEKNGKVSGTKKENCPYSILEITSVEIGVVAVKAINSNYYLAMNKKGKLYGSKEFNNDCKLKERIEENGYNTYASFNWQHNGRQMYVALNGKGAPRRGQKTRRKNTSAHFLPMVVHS
Chain of Left-right determination factor 2 (Homo sapiens) (O00292 whole entry, looked up): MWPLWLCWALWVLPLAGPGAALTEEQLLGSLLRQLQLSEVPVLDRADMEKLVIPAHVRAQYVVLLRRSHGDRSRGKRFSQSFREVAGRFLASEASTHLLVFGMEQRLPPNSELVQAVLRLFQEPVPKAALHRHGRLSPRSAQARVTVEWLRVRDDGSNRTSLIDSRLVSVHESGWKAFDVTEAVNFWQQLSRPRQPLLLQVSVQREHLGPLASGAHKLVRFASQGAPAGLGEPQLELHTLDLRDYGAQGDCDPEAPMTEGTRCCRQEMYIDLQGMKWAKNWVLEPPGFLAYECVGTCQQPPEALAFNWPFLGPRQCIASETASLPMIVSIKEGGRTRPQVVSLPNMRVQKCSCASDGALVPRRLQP
Chain of Epidermal growth factor receptor (Homo sapiens) (P00533 whole entry, looked up): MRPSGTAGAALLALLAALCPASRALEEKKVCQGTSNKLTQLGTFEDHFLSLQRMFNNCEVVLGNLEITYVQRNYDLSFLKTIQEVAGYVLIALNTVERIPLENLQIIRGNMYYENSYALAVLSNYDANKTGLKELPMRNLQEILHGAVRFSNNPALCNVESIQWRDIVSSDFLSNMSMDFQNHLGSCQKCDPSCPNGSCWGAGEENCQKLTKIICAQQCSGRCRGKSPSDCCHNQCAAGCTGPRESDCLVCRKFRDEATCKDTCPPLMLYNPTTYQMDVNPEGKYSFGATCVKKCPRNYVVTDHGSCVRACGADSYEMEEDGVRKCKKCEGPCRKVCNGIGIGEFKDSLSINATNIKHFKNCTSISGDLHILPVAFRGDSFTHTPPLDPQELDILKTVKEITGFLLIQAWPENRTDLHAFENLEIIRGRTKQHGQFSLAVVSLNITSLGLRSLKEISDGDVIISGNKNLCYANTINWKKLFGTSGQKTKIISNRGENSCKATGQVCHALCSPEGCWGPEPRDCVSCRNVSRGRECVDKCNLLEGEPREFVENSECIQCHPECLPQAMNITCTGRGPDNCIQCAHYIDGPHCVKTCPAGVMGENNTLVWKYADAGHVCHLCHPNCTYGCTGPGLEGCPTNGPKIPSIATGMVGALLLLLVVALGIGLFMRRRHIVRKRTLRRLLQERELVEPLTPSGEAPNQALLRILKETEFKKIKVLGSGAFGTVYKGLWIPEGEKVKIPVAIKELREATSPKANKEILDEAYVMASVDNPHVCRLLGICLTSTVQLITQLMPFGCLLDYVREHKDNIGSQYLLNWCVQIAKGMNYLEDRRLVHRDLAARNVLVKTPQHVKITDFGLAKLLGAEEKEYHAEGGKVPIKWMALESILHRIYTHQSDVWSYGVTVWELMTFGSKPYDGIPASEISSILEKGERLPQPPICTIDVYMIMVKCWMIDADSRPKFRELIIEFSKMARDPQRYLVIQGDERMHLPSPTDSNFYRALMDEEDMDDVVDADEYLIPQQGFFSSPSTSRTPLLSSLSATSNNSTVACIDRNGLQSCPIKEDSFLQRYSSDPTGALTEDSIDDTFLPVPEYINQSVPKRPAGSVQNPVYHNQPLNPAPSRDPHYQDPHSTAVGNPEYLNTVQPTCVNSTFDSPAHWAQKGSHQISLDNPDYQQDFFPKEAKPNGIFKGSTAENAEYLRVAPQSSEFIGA
Chain of Follistatin-related protein 3 (Homo sapiens) (O95633 whole entry, looked up): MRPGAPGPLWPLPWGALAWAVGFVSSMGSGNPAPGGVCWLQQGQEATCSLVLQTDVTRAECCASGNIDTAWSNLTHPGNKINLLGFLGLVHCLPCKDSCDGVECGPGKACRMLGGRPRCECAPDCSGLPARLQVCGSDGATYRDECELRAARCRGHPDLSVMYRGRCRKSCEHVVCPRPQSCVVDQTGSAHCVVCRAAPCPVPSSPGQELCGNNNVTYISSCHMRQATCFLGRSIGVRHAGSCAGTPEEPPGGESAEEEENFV

Row | SMILES | composite z-score [1] | composite z-score [2] | composite z-score [3] | z-score [4] | composite z-score [5] | composite z-score [6] | composite z-score [7] | composite z-score [8] | composite z-score [9] | composite z-score [10] | composite z-score [11] | z-score [12] | composite z-score [13] | composite z-score [14] | composite z-score [15] | composite z-score [16] | composite z-score [17] | composite z-score [18] | composite z-score [19] | composite z-score [20]
1 | O=C1O[C@@H](c2ccccc2)[C@@H](c2ccccc2)N2[C@@H](c3ccc(OCCO)cc3)[C@]3(C(=O)Nc4ccc(C#CC5(O)CCCCCC5)cc43)[C@@H](C(=O)O)[C@H]12 | 1.46 | 0.623 | 0.457 | -0.702 (inactive) | 0.372 | 0.995 | 0.146 | 0.401 | -0.0236 | 0.2 | 0.349 | -0.687 | 0.109 | 1.29 | 1.03 | -0.0495 | 0.0902 | -0.0047 | 0.835 | 0.987
2 | C=CCN1C(=O)[C@@]2(O[C@@H](CCn3cc([C@H](O)c4ccccc4)nn3)[C@H]([Si](C)(C)c3ccc(OC)cc3)[C@H]2C)c2cc(N3C(=O)c4cccc5cccc3c45)ccc21 | 0.0764 | -0.236 | 0.401 | -0.447 (inactive) | -0.859 | -1.37 | -1.04 | -1.06 | -1.12 | -0.893 | -0.18 | -3.74 | -0.898 | 0.178 | 0.872 | -0.178 | -0.138 | 0.205 | -0.236 | -0.0541
3 | COC(=O)[C@H](Cc1ccccc1)N1CC2=CCCC=C[C@@H]2[C@H]1[C@H](O)Cc1ccccc1 | 1.33 | -0.192 | -0.306 | -0.477 (inactive) | 0.363 | 0.171 | -0.244 | 0.525 | 0.29 | 0.702 | 0.216 | -1.74 | -0.149 | 1.09 | -0.749 | -0.0977 | 0.427 | 1.79 | 0.545 | 0.831
4 | C=CC[C@]1(C(=O)NCC(O)CO)COC(c2ccc(OCCCO)cc2)=N1 (stereo not given in full) | -0.329 | 0.787 | 1.05 | 0.2 (inactive) | -0.106 | 0.0993 | -1.18 | -0.865 | -0.463 | 1.12 | -0.683 | 0.412 | -0.531 | -0.189 | 0.202 | 0.0618 | 1.01 | -0.21 | 1.53 | -1.21
5 | O=C1NC(=O)C2C1C=CC(C(O)c1ccc([N+](=O)[O-])cc1)N2Nc1ccccn1 (stereo not given) | -0.0076 | 0.0152 | 0.14 | 1.34 (inactive) | 0.32 | -0.34 | 0.633 | -0.0907 | 0.328 | 0.854 | -0.382 | 0.403 | 0.33 | 0.259 | -0.746 | -0.102 | -0.138 | 0.0193 | 0.45 | -0.011
6 | COc1cc(C(O)C2C=CC3C(=O)N(c4ccccc4)C(=O)C3N2Nc2ccccc2)cc(OC)c1OC (stereo not given) | 1.27 | 1.03 | 1.13 | 1.28 (inactive) | 1.25 | 1.31 | -0.304 | 1.07 | -0.586 | 0.484 | 1.46 | -0.63 | -0.0844 | 1.84 | 0.613 | 0.0472 | 0.551 | 1.66 | 1.6 | 1.9
7 | C=C1C(=O)C=C2CN(C(=O)c3ccccc3)[C@@](Cc3ccc(OC)cc3)(C(=O)OC)[C@@H]12 | 1.14 | 1.18 | 1.18 | -2.15 (inactive) | 1.38 | 0.681 | 0.369 | 1.37 | -0.399 | 0.516 | 1.43 | -2.72 | -0.135 | 2.16 | 0.311 | 0.164 | 0.232 | 2.04 | 1.04 | 1.2
8 | COC(=O)c1cccc([C@H]2OC(=CC(=O)OC(C)C)C[C@@H](c3cccc(C(=O)OC)c3)O2)c1 | 1.26 | 0.515 | 0.284 | 0.599 (inactive) | 1.18 | 1.33 | 0.693 | 1.09 | 0.34 | 0.463 | 1.43 | -2.51 | 0.599 | 1.36 | 0.144 | 0.4 | 0.156 | -0.109 | 3.27 | 0.866
9 | CO[C@H]1O[C@H](CO)[C@@H](OC(=O)Nc2ccc3c(c2)OCO3)[C@H](OC(=O)Nc2ccccc2-c2ccccc2)[C@H]1OC(=O)Nc1ccccc1-c1ccccc1 | 0.977 | 0.446 | 0.591 | 0.617 (inactive) | 1.03 | 1.31 | -0.294 | 0.398 | -0.0521 | 0.411 | 1.08 | -3.79 | -0.0829 | 1.54 | -0.243 | 0.288 | -0.273 | 0.747 | 2.06 | 0.557
10 | CCCCC(O)C1C=CC2C(=O)N(c3ccccc3)C(=O)C2N1Nc1ccccc1 (stereo not given) | 0.664 | 0.696 | 0.91 | 0.759 (inactive) | 0.564 | -0.501 | -0.633 | -0.293 | -0.699 | 1.16 | 1.24 | -0.375 | -0.484 | 1.14 | 1.06 | 0.0153 | 0.232 | 0.331 | 0.721 | 1.45

— PubChem BioAssay
